# “And” between values parts separate entries of the source, which are not always exact repeats. Identical values can stand only once. About 64,000 (15%) of roughly 420,000 compounds were called active. Not shown: some 27% with an inconclusive outcome. Only a sample is shown. A number with no mark means an inactive call. Calls follow the shape of the dose curve; as a rule, active = well fitted inhibition curve with a large enough effect; inconclusive = small, poorly fitted or top-dose-only effect; inactive = flat fitted curve, though single readings scatter.
# Assay: qHTS for Inhibitors of human tyrosyl-DNA phosphodiesterase 1 (TDP1): qHTS in cells in absence of CPT; also: nearly all actives have a fitted effect of over 55% in size
# Conditions: DT40 Tdp1-/- hTDP1 cells, no CPT, ATP luminescence, 48 h; activity change, negative = growth inhibition: at 46.2 µM (top of the series)
# Method in brief: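 Compound effects on proliferation are scored in DT40 Tdp1-/-;hTDP1 cells in the absence of CPT. ATP levels (CellTiter-Glo luminescence) are recorded after a ≥48 hr, 37 °C incubation.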
# % is scaled to controls: 0 for no effect and ±100 for the full control effect; potency is read from the fitted curve at half-maximal effect.
Structure (SMILES),"activity change, negative = growth inhibition [%]",Potency
CC(C)N(C(=O)Cn1cc(SCC(=O)N2CCCC2)c2ccccc21)C(C)C,4.08,–
Cc1cccc(NC(=O)CCN2CC(C)CC(C)C2)c1 (configuration not stated),13.4,–
O=C(Nc1cc(S(=O)(=O)Nc2ccc(Cl)cc2)ccc1O)c1ccc(F)cc1F,–,13 µM (active)
COc1ccc(/C=N/NC(=O)c2ccc(Cl)cc2)cc1COC(C)=O,-8.42,–
COc1cc(-c2c(-c3ccc4c(c3)OCO4)noc2C)ccc1F,–,17.8 µM (active) and 16.4 µM (active)
O=C(Cc1ccccc1)NC(=S)Nc1ccc(N2CCCCC2)cc1,–,23.1 µM (active)
CCOc1ccc(C(=O)Nc2c3c(nn2-c2ccccc2)CS(=O)(=O)C3)cc1,-0.524,–
CN(c1ccc(OCC(=O)NC2=NCCS2)cc1)S(=O)(=O)c1ccc(F)cc1,-12.9,–
Cc1cc(C)c(C=NNc2nc3c([nH]2)c(=O)n(C)c(=O)n3C)c(C)c1,1.78,–
CC1(C)CC(=O)C=C(NC2CC(C)(C)NC(C)(C)C2)C1,0.396,–
COC(=O)c1cccc(NC(=O)c2cccc(N3C(=O)CCC3=O)c2)c1,-4.15,–
CS(=O)(=O)N1CCCC(C(=O)Nc2ccccc2C(F)(F)F)C1 (configuration not stated),-7.79,–
CC1(C(=O)NCc2ccco2)Cc2c(-c3ccc4c(c3)OCO4)ccnc2O1 (configuration not stated),–,0.58 µM (active)
Cc1ccc(S(=O)(=O)N2CC(=O)Nc3ccccc32)cc1C,-3.91,–
Cc1ccc(OCCOc2cccc(/C=N/NC(N)=O)c2)cc1,9.86,–
Cc1cc(NC(=O)CSc2nnnn2-c2ccc(F)cc2)no1,-0.549,–
O=c1c(Cl)c(NC2CC2)cnn1-c1ccccc1,-1.63,–
CCn1c(/C=N/NC(=O)c2ccc(OC)cc2)nc2ccccc21,–,16.4 µM (active)
COc1cccc(COC(=O)C2CCN(S(=O)(=O)c3cccs3)CC2)c1OC,0.105,–
CCOc1ccc(C(CC(=O)O)NC(=O)C23CC4CC(CC(C4)C2)C3)cc1OC (configuration not stated),-12.7,–
Cn1sc(NC(=O)c2ccccc2)nc1=O,-26.2,–
COc1ccc(N2CCN(Cc3nnc(-c4ccccc4)o3)CC2)cc1,3.5,–
CCOC(=O)N1CCN(C(c2ccnc3ccccc23)c2nnnn2-c2c(C)cccc2C)CC1 (configuration not stated),-23,–
COc1cccc2c(O)cc(=O)n(C)c12,-27.5,–
CN(NC(=O)c1ccccc1F)c1nc(C(F)(F)F)nc2ccccc12,–,0.206 µM (active)
CC1CC(C)(C)n2c(O)c(N=NC(N)=S)c3cccc1c32 (configuration not stated),-23.2,–

Structure (SMILES),"activity change, negative = growth inhibition [%]",Potency
CCCN1CCN(CCCNC(=O)c2ccc3nc(Cc4ccccc4)oc3c2)CC1,-27.3,–
COC(=O)C1=C(C)NC(=S)NC1c1ccc(OCC(=O)N2CC(C)OC(C)C2)c(OC)c1 (configuration not stated),1.05,–
OCCCC1CCCCN1Cc1nc(Cc2ccccc2Cl)no1 (configuration not stated),10.4,–
Cc1n[nH]c(=O)n1-c1ccc(C(C)C)cc1,15.4,–
CCC(=O)Nc1ccc(C(=O)Nc2ccc3c(c2)C(=O)N(CC2CCCO2)C3=O)cc1 (configuration not stated),-10.2,–
CC(C)CNC(=O)c1cc(-c2ccc(Br)cc2)on1,-14.2,–
O=C1c2cccnc2C(Nc2ccc(S(=O)(=O)N3CCCCCC3)cc2)N1Cc1ccccc1 (configuration not stated),-25.2,–
COc1cccc(OC)c1C(=O)Nc1ccc2c(c1)n(C)c(=O)n2C,17.7,–
Cc1nnc(SCC(=O)N2CCOCC2)[nH]c1=O,0.581,–
CC(CC(=O)Nc1ccc(F)cc1F)S(=O)(=O)c1ccc2c(c1)NC(=O)CO2 (configuration not stated),-1.12,–
CCSc1ccccc1C(=O)Nc1ccc2c(c1)OCO2,-6.47,–
CC(C)NC(=O)Nc1ccc2c(c1)C(=O)N([C@H](C)CO)C[C@H](C)[C@@H](CN(C)Cc1ccc(C(F)(F)F)cc1)OCCCC[C@@H](C)O2,-20.4,–
CCCN(CC(=O)Nc1ccc(OC)c(OC)c1)CC(=O)Nc1ccc(F)c(F)c1F,-8.97,–
COc1ccc(C(c2nnnn2C2CCCC2)N2CCN(C/C=C/c3ccccc3)CC2)cc1 (configuration not stated),–,16.4 µM (active)
Cc1ccc(NC2=C(c3ccc(C(F)(F)F)cc3)C(=O)c3ccccc32)cc1F,–,8.2 µM (active)
CCCC(O)(c1ccc(OC)cc1)C(CN(C)C)c1ccccc1 (configuration not stated),-8.8,–
Cn1cc[n+](C)c1COc1ccc(C=O)cc1,2.67,–
O=c1[nH]cnc(O)c1C(c1ccc(F)cc1)c1c(O)nc[nH]c1=O,-6.26,–
CCN(CC)S(=O)(=O)c1ccc2c(c1)N(CC(=O)NCc1ccccc1)C(=O)CS2,-10.2,–
CCCOC(=O)Nc1sc2c(c1C(=O)OCC)CCC2,-8.8,–
CCC1(C)Cc2c(sc3nc(SC)nc(N)c23)CO1 (configuration not stated),-40,–
O=C(NCC12CC3CC(C1)CC(CNC(=O)N1CCCC1)(C3)C2)N1CCCC1,-19.6,–
C/C(=C\C(=O)c1cccnc1)Nc1ccc(C)c(C)c1,-6.65,–
CCOc1ccccc1NS(=O)(=O)c1c[nH]c(C(=O)OC)c1,-29.1,–
CN1C(=O)[C@H]2[C@@H](C3CC3)N3C(=O)CN(Cc4ccccc4)C(=O)[C@@]3(C)[C@H]2C1=O,2.76,–
O=C(OCc1ccc([N+](=O)[O-])cc1)C1CC(=O)N(Cc2ccccc2Cl)C1 (configuration not stated),-29.7,–

Structure (SMILES),"activity change, negative = growth inhibition [%]",Potency
O=C1CC[C@@H](C(=O)N2CSC[C@@H]2C(=O)Nc2ccc(C(F)(F)F)cc2)N1,-23.9,–
Cn1nc(-c2ccccc2)c(CO)c1Sc1ccccc1,–,inactive
COC(=O)c1c(-c2ccsc2)oc2ccc(-c3cc(OC)c(OC)c(OC)c3)cc12,–,16.4 µM (active)
Cc1cc(Br)ccc1SCC(=O)OCC(=O)NCc1ccc2c(c1)OCO2,6.68,–
Cn1cc(CCC(=O)N2CCCC(C(=O)c3ccc(C(C)(C)C)cc3)C2)cn1 (configuration not stated),–,20.6 µM (active)
COc1ccc2[nH]c(=O)c(CN(Cc3nnnn3CCc3ccccc3)CC3CCCO3)cc2c1 (configuration not stated),–,9.2 µM (active)
Cc1ccc(NNC(=O)c2c(F)cccc2Cl)cc1Cl,-9.04,–
COc1ccc(Br)cc1/C=N/Nc1ccc(Cl)c(C(=O)O)c1,-11.1,–
Cc1cc(NC(=O)CSc2nnc(-c3ccco3)n2N)no1,-0.944,–
COc1ccc(NC(=O)CCN2C(=O)/C(=C/c3ccc4c(c3)OCO4)SC2=S)cc1,-25.5,–
CCCOn1c(-n2nc(C)cc2C)nc2ccccc2c1=O,-8.69,–
COCCNC(=S)Nc1cc(S(=O)(=O)N2CCOCC2)ccc1N1CCCCC1,–,16.4 µM (active)
NS(=O)(=O)c1ccc2nc(NC(=O)COc3ccccc3)sc2c1,-0.0254,–
O=C(NC1CCN(Cc2ccccc2)CC1)c1ccccc1F,-1.29,–
O=C(NCC(=O)N1CCN(c2ccccc2F)CC1)c1cccs1,6.86,–
NC(=NC(=O)c1ccccc1)N1CCOCC1,-7.81,–
CCc1cccc(-n2nnc(-c3nsc(NC(=O)c4ccc(C)cc4)n3)c2C)c1,–,8.2 µM (active)
Cc1ccsc1/C=N/NC(=O)Cc1cc(=O)[nH][nH]1,15.7,–
CCOC(=O)c1c(C)[nH]c2c1-c1ccccc1C(=O)C2=O,–,0.651 µM (active)
O=C(Nn1cnc2ccccc2c1=O)c1ccc(F)cc1Cl,-25.1,–
CN(C)CCOc1cccc(Br)c1,1.1,–
CC(C)(C)N(Cc1ccccc1)C(=O)c1ccncc1,8.21,–
Cn1c(CCc2ccccc2)nnc1SCC(N)=O,-18.3,–
FCOC(C(F)(F)F)C(F)(F)F,-11.4,–
O=C1CC(c2ccccc2)C(=O)N2C(=O)CC(c3ccccc3)C(=O)N12 (configuration not stated),-3.36,–
CC1CCCN(c2cc3c(cc2F)c(=O)c(S(=O)(=O)c2cccc(Cl)c2)cn3Cc2ccccc2)C1 (configuration not stated),-15,–

Structure (SMILES),"activity change, negative = growth inhibition [%]",Potency
CCOC(=O)C(C)n1cnc2scc(-c3ccc(C)c(C)c3)c2c1=O (configuration not stated),2.91,–
CCOC(=O)c1ccc(NC(=O)CSc2nnc(COc3ccccc3OC)n2C)cc1,-2.75,–
Cc1ccc(C)c(NC(=S)NNC(=O)c2csc(C)c2)c1,–,18.4 µM (active)
COc1ccc(-c2csc3ncnc(N4CCN(S(=O)(=O)c5ccccc5C#N)CC4)c23)cc1,–,16.4 µM (active)
Cc1ccc(N2C(=O)C3CC3C2=O)cc1 (configuration not stated),11,–
CC(C)CCNC(=O)C1CCC(CNc2c(N3CCC(C)CC3)c(=O)c2=O)CC1 (configuration not stated),4.09,–
COc1ccc(C2=NC3(CCCCC3)N(CC(=O)Nc3ccc(C(C)C)cc3)C2=O)cc1,–,20.6 µM (active)
COc1ccc(N2C(=O)C3CCCN3C2c2cccc(OC)c2)cc1 (configuration not stated),7.35,–
Cc1nc2nc[nH]n2c(=O)c1C/C=C/c1ccccc1,-2.31,–
Cn1c(=O)oc2cc(S(=O)(=O)NCCC(=O)NCc3ccccc3Cl)ccc21,4.72,–
CCCCCn1nnnc1-c1nc2cc3ccccc3cc2[nH]c1=O,–,2.59 µM (active)
CCCN(CC(=O)Nc1ccccc1C)C(=O)c1ccc(OCC(=O)N2CCOCC2)c(OCC)c1,-3.18,–
CC(C)S(=O)(=O)c1csc(NC(=O)Nc2ccc(Cl)cc2)c1Cl,–,16.4 µM (active)
CSCCC(=O)N1CCCC(CNC(=O)c2ccccc2Cl)C1 (configuration not stated),-18.6,–
O=C(COC(=O)c1cc(S(=O)(=O)N2CCCCC2)ccc1Cl)NCc1ccco1,–,inactive
N#C[C@]1(S(=O)(=O)c2ccccc2)C[C@@H]2ON=C(c3cccc(Br)c3)[C@@H]2C1,–,6.51 µM (active)
O=C(COC(=O)CNC(=O)C1CCCCC1)NCc1ccccc1,-19.7,–
CCOCCCNC(=O)c1cn(CC)c2ccc(S(=O)(=O)N3CCc4ccccc4C3)cc2c1=O,–,16.4 µM (active)
CCNC(=O)CC1C(=O)N(c2ccc(F)cc2)C(=O)N1Cc1cccs1 (configuration not stated),6.76,–
COc1ccc(CN2CCCC(CNC(=O)c3ccc(F)cc3)C2)cc1OC (configuration not stated),-13.6,–
COc1ccc(C)cc1S(=O)(=O)Nc1cccc(Cl)c1Cl,-19.3,–
COC(=O)c1cc(-c2cccs2)nc2ccccc12,-3.83,–
N#Cc1cnn2cc(CCN3CCOCC3)c(-c3ccc(F)cc3)nc12,-6.51,–
C=CCO/N=C(\C)c1c(O)c(C)c(-c2ccccc2)n(-c2ccccc2)c1=O,4.5,–

# Reference: PubChem BioAssay AID686978 (National Center for Advancing Translational Sciences (NCATS), 2013)
